Screens as filed in PubChem BioAssay.
ELG1 repair inh = inhibitors of ELG1-dependent DNA repair in HEK293T cells; HEK293T ELG1-luciferase reporter, luminescence, 16 h; DNA damage induced by 5-fluorouridine; Potency, µM (doses to about 46.1 µM), hits mostly inhibitors; 2.3% of 330,000 active; further: nearly all actives have a fitted effect of over 55% in size
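DMSO vehicle served as the neutral condition. Each well held 2,000 cells given 5-fluorouridine plus compound; after 16 hr at 37 °C/5% CO2, ONE-Glo was added and luciferase measured 30 min later.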
FLuc modulator = firefly luciferase modulation, counter-screen for miR-21 project. P08659. purified FLuc, Km substrates, luminescence inhibition. Potency, µM (series often up to 57.5 µM), most hits filed as inhibitors. 6.9% of 360,000 active. AID 588342; further: nearly all actives have a fitted effect of over 55% in size
Target sequence (P08659 whole entry, looked up): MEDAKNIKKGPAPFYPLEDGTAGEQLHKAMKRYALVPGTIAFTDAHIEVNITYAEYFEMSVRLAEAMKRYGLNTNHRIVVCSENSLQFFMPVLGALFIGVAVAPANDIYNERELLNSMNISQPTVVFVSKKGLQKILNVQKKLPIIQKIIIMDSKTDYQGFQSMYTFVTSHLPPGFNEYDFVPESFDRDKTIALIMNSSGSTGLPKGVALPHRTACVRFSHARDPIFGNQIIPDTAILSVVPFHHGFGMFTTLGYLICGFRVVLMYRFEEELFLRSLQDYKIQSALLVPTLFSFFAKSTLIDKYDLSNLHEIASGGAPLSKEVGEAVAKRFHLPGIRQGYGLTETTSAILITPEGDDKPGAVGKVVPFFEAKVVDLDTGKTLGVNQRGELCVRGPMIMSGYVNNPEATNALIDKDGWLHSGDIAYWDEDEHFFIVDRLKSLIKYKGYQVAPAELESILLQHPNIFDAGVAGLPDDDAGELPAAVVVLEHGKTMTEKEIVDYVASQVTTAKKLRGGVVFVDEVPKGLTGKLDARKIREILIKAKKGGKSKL
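Purified P. pyralis luciferase (10nM final) with 10uM D-luciferin and 10uM ATP (Km levels) in 50mM Tris acetate pH 7.5, 10mM Mg acetate, 0.01% Tween-20, 0.05% BSA; qHTS 6-point titration, ~60 µM downward; luminescence read.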
SMN2 splice up = enhancers of SMN2 splice variant expression. 2.8% of 210,000 active. HEK293 SMN2-luciferase splicing reporter, luminescence, 30-36 h. Potency, µM (doses to about 46.1 µM), actives largely listed as activators. AID 1458; further: nearly all actives have a fitted effect of over 55% in size
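qHTS luciferase splicing reporter: luminescence rises when SMN2 exon 7 is included in transfected HEK293 cells. Compound exposure lasted 30-36 h at 37C, with 4.5 mM final sodium butyrate as control, followed by a ONE-Glo read.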
Rab9 promoter act = activators of Rab9 promoter. Huh7 Rab9 promoter-luciferase reporter, luminescence, 24 h. Potency, µM (titrated, usually from 9.22 µM), most hits filed as activators. 2.8% of 320,000 active; further: nearly all actives have a fitted effect of over 60% in size
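Using Huh7 cells stably transfected with Rab9 promoter–luciferase, compounds were incubated 24 h at 37 °C, 5% CO2; luciferase luminescence was read 10 min after reagent addition.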
NPC1 prom act = NPC1 promoter activation; Huh7 NPC1 promoter luciferase reporter, 24 h; 2.4% of 320,000 active; AID 485313; Potency, µM (titrated, usually from 9.22 µM), usual class: activators; further: nearly all actives have a fitted effect of over 60% in size
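NPC1 promoter–luciferase Huh7 cells; 24 h compound; luminescence.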
ELG1 genotox = inducers of genotoxicity in HEK293T ELG1-luciferase cells. 1.3% of 330,000 active. Potency, µM (series often up to 46 µM), most hits filed as activators. HEK293T ELG1-luciferase reporter, luminescence, 16 h. AID 504466; further: nearly all actives have a fitted effect of over 60% in size
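Reporter readout depends on ELG1 protein level, which increases with genetic stress. After 16 hr compound exposure at 37 °C, luciferase activity was quantified using ONE-Glo.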
A number is an active result; 0 = inactive; ? = inconclusive; - = no result shown; [ ] = remark or other dose. Rows were chosen to be rich in hits. Some 9.2% of all compounds tested hit in one or more screens of this group. The call rests on the fitted dose curve; in most records, active means well fitted curve in the direction sought with a large enough effect; inconclusive means small, poorly fitted or top-dose-only effect, or another doubt; inactive means no such curve, though single readings can be large; an effect the other way counts as inactive or inconclusive.

SMILES	ELG1 repair inh	FLuc modulator	SMN2 splice up	Rab9 promoter act	NPC1 prom act	ELG1 genotox
CCOc1ccc(S(=O)(=O)N2CCC(C(=O)NCc3ccccn3)CC2)cc1C	0	0	-	0	0	0
Cc1ccc(N=C2NC(=O)/C(=C/c3cccn3C)S2)c(C)c1	?	0	-	0	0	0
CC(C)c1ccc(-c2noc(SCC(=O)N3CCN(c4ccccc4F)CC3)n2)cc1	-	2.39µM	-	-	-	-
COc1cccc(N2CCN(c3cnc4ccccc4n3)CC2)c1	?	23.9µM	0	1.58µM	?	0
COc1ccc(OC)c(S(=O)(=O)N2CCCC(C(=O)NCc3cccnc3)C2)c1 (stereo unspecified)	0	0	-	0	0	0
COc1cc2nc(CN3CCN(S(=O)(=O)c4ccccc4)CC3)[nH]c(=O)c2cc1OC	?	0	-	0	0	0
COc1cc(NC(=O)c2cc3cccc(OC)c3o2)cc(C(=O)Nc2cccc(C(F)(F)F)c2)c1	11.6µM	?	-	0	0	0
Cc1ccccc1C(=O)NC(CC(C)C)C(=O)OCc1cc(=O)n2cc(Br)ccc2n1 (stereo unspecified)	?	13µM	11µM	?	4µM	?
CNc1ccc(Br)cc(C(=O)/C=C/c2ccc(OC)cc2OC)c1=O	?	12µM	0	0	0	0
Nc1ccc(-c2nc3ncccc3o2)c(Cl)c1	?	4.78µM	12.6µM	3.16µM	2µM	10.3µM
COC(=O)c1sc(NC(=S)NC(=O)c2ccccc2)nc1C	?	4.8µM	0	2.5µM	?	?
CCOC(=O)c1c(C)nc2sc3c(=O)n(-c4ccc(C(C)=O)cc4)cnc3c2c1-c1ccc(Cl)cc1	21µM	0	0	0	0	0
CCN(CC(=O)Nc1ccc(NC(C)=O)cc1)C(=O)c1ccc(NC2CC2)c([N+](=O)[O-])c1	?	?	-	0	0	0
CC(=O)c1sc(NC(=O)C(C)(C)C)nc1C	0	0	0	0	0	0
Nc1nc2c(-c3ccc(Br)cc3)nnn2c2ccccc12	?	0.426µM	-	0.631µM	1µM	11.6µM
O=C(O)c1ccc(NCc2nc3ccccc3n2Cc2ccccc2)cc1	0	0	-	0	0	0
O=C(Cn1cnc2c(NCc3ccccc3)ncnc21)N1CCN(c2ccccn2)CC1	0	-	-	-	-	0
Cc1ccc(CN2CCC(CNC(=O)Nc3cccc(C)c3C)C2)cc1 (stereo unspecified)	-	0	0	-	-	-
COc1ccc(/C=C/C(=O)c2ccc3c(c2)OCCO3)cc1[N+](=O)[O-]	?	6.7µM	0	0	0	0
Cc1ccc2nc(C)c(C(=O)N/N=C/c3ccccc3[N+](=O)[O-])cc2c1	0	6.7µM	0	0	0	0
Nc1cnc(Nc2ccc(Br)cc2)nc1N	?	15µM	-	?	0	?
Cc1ccc(NNC(=O)c2ccno2)c(C)c1	13µM	0	-	0	0	0
O=C1C2C3C=CC(CC3)C2C(=O)N1c1ccc(Cl)cc1Cl (stereo unspecified)	0	15.1µM	-	0	0	0
N#Cc1ccc(Cl)cc1NC(=O)COC(=O)c1cccc(S(=O)(=O)N2CCOCC2)c1	0	0	-	0	0	0
Nc1nc(COC(=O)C2CC(=O)N(Cc3ccccc3Cl)C2)nc(Nc2ccccc2)n1 (stereo unspecified)	0	0	-	0	0	0
SMILES	ELG1 repair inh	FLuc modulator	SMN2 splice up	Rab9 promoter act	NPC1 prom act	ELG1 genotox
Oc1ccccc1N1CCN(c2ncnc3scc(-c4ccccc4)c23)CC1	18µM	0	-	0	0	0
COc1cccc2c1Oc1ncccc1N(c1ccc(C(=O)NCc3ccccc3C)s1)C2	-	0	-	-	-	-
COC(=O)c1cccc(NC(=O)Nc2ccc(Cl)c(Cl)c2)c1	?	15.1µM	0	3.55µM	?	0
Cc1ccc(/C=N/Nc2nc(C(C)(C)C)cs2)o1	?	13.5µM	12.6µM	?	?	?
COc1ccccc1N=c1sc2ccccc2n1C	0	0	0	0	0	0
COc1ccc(NC(=S)N(CCc2c(C)[nH]c3ccc(C)cc23)Cc2ccco2)cc1	?	0	0	0	0	0
Cc1ccc2nc(-c3ccc(N4C(=O)CC(N5CCCC(C)C5)C4=O)cc3)sc2c1 (stereo unspecified)	-	15µM	0	-	-	-
COc1cc2ccccc2cc1C(=O)Nc1ccc(Cl)cn1	?	?	-	1.4µM	2µM	?
Cc1ccc(NC(=O)CNC(=O)c2cccs2)nc1	0	0	-	0	0	0
O=C1CN(C(=S)NC(=O)c2ccc(-c3ccccc3)cc2)CCN1	?	?	0	?	0	0
C=CC[C@@H](CC(=O)N(CCO)Cc1ccccc1)C(=O)N[C@H](COC(=O)[C@@H](CC=C)Cc1ccc(F)cc1)Cc1c[nH]c2ccccc12	20.6µM	-	-	-	-	0
COc1cccc(/C=C2/C(=O)NN(c3ccc(Br)cc3)C2=O)c1O	0	1.9µM	-	0	0	0
O=C(Nc1nc2ccccc2[nH]1)c1cccc([N+](=O)[O-])c1	?	?	11µM	1.4µM	3.5µM	0
CC(C)(C)c1ccc(NC(=O)COC(=O)C2CCCC2)cc1	?	11µM	-	0	0	0
CCCOc1ccc(-c2nc(SCC(=O)c3ccc(Cl)cc3)n[nH]2)cc1	-	0	0	-	-	-
CCn1cc(C(=O)NCCc2ccc(OC)cc2)c(=O)c2ccc(C)nc21	0	0	-	0	0	0
CCOC(=O)c1c(-c2ccc(C)o2)csc1NC(=O)CN1CCCCC1	0	0	0	0	0	0
CCOc1ccccc1N=Cc1c(O)c2ccccc2oc1=O	0	?	-	0	0	0
O=S(=O)(NCC1CN(S(=O)(=O)c2c(F)cccc2F)C1)c1ccc2c(c1)OCCO2	0	0	-	0	0	0
CCc1nnc(NC(=O)CSCc2cc(=O)c3ccc(C)cc3[nH]2)s1	-	0	-	-	-	-
COc1ccc(C(=O)Nc2ccc3c(c2)nc(CCNC(=O)c2ccco2)n3C)cc1	?	15.1µM	-	0	0	0
Cn1cc(C(=O)N/N=C/c2ccc3c(c2)OCO3)c2ccccc21	0	8.49µM	-	?	?	0
C=CCC1(CC=C)CCCN1C(=O)c1cc(COc2ccc(C)nc2)on1	?	19µM	-	0	0	0
CC(C)(C)CC(=O)Nc1ccc(-c2cn3cccnc3n2)cc1	?	9.5µM	-	?	2.8µM	?
O=C(CCC(=O)N(CC(=O)NC1CCCCC1)Cc1cccs1)Nc1nccs1	0	0	-	0	0	0
SMILES	ELG1 repair inh	FLuc modulator	SMN2 splice up	Rab9 promoter act	NPC1 prom act	ELG1 genotox
Oc1ccccc1/C=N/NC(=S)NCCc1ccccc1	0	26.9µM	-	0	0	0
C/C(=N/NC(=O)c1ccccn1)c1c[nH]c2ccccc12	?	5.4µM	-	3.5µM	2.2µM	10µM
Cc1ccc(-c2csc(NC(=O)N3CCOCC3)n2)cc1	0	27µM	0	0	0	?
CC(C)CC(=O)Nc1nnc(S(=O)(=O)N(CC(C)C)c2ccccc2)s1	-	0.849µM	-	-	-	-
CN(C(=O)COc1cccc(C#N)c1)C1CCS(=O)(=O)C1 (stereo unspecified)	0	0	-	0	0	0
CCCN1C(=O)/C(=C/c2ccc(N3CCCC3)c(C)c2)NC1=S	10.3µM	?	0	0	0	0
COc1cccc(NC(=O)CSc2nc(C)c(Cc3ccccc3)c(=O)[nH]2)c1	-	?	0	-	-	-
COc1ccc(C2=NN(C(=O)CSc3ncccn3)C(c3cccc(OC)c3OC)C2)cc1 (stereo unspecified)	?	0	0	0	0	0
N#Cc1c(Cl)nsc1NC(=O)c1ccccc1	2.91µM	15.1µM	0	0	0	0
COc1ccc(-n2nc(C(=O)NCC(=O)Nc3cccc(Cl)c3)c3ccccc3c2=O)cc1	13µM	0	-	0	0	0
